Some test systems named below: NCI-H23 lung; NCI-H226 lung; NCI-H322M lung; HOP-62 NSCLC; NCI-H460 lung; HOP-92 NSCLC; NCI-H522 lung; A549/ATCC NSCLC; 786-0 renal; COLO 205 colon; DU-145 prostate; K-562 leukemia; MALME-3M melanoma; MDA-MB-231 breast; RXF 393 renal; SF-268 CNS; SF-295 CNS; SF-539 CNS; M14 melanoma; UACC-257 melanoma.
What all share (experiment): NCI-60 one-dose screen, 48 h (100 = growth as untreated, 0 = no growth, -100 = all killed)
Common to all, as to conditions: 10 µM unless noted

Compounds without any hit were thinned out: in the full panel of roughly 83,000, 20% have a hit.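 The test compound was applied at a single concentration to cells in 96-well plates for 48 hours, and percent growth was recorded.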 Unmarked numbers belong to inactive results. Activity calls are given as the source filed them. Rule for the calls: active = growth percent below 10; inactive = the rest.

Turning to `C=C1C(=O)O[C@H]2[C@H]1CC/C(Cn1cc(-c3ccc(F)cc3)nn1)=C\CC[C@@]1(C)O[C@@H]21`, the growth is 5.71% (active) in the test on NCI-H23 lung; -31.3% (active) in the test on NCI-H226 lung; 80.6% in the test on NCI-H322M lung; 44.4% in the test with HOP-62 NSCLC; 77.4% in the test with NCI-H460 lung; -67.7% (active) in the test with HOP-92 NSCLC. Also, the growth in the test with NCI-H522 lung was -80.4% (active); in the test with A549/ATCC NSCLC it was 60.2%; in the test on 786-0 renal it was -71.5% (active); in the test on COLO 205 colon, -84.4% (active); in the test on DU-145 prostate, -71.3% (active); in the test on K-562 leukemia, -20.3% (active). The growth was -58.1% (active) in the test on MALME-3M melanoma; -46.2% (active) with MDA-MB-231 breast; -68.1% (active) in the test on RXF 393 renal; 5.29% (active) in the test with SF-268 CNS; 86.4% in the test on SF-295 CNS; -34.6% (active) with SF-539 CNS. In addition, the growth in the test with M14 melanoma is -40.3% (active).
`c1ccc2[nH]c(-c3ccc(Nc4nc(N5CCCCC5)nc(N5CCOCC5)n4)cc3)nc2c1`: the growth with NCI-H23 lung is 19.7%; in the test with NCI-H226 lung, 32.7%; in the test on NCI-H322M lung it was 35%; in the test on HOP-62 NSCLC it was -45.2% (active); with NCI-H460 lung, 0.809% (active); in the test on HOP-92 NSCLC, 43.3%. Moreover, the growth in the test on NCI-H522 lung was 9.25% (active); in the test on A549/ATCC NSCLC it was 13.9%; in the test on 786-0 renal, -57.3% (active); in the test with COLO 205 colon, -61.3% (active); in the test on DU-145 prostate, 39%; in the test with K-562 leukemia, -6.74% (active). For the same compound, the growth in the test with MALME-3M melanoma is -50.2% (active); with MDA-MB-231 breast it was 23.1%; in the test on RXF 393 renal it was -56.1% (active); in the test with SF-268 CNS it was 33.8%; with SF-295 CNS it was -51.4% (active); with SF-539 CNS, 7.95% (active). Moreover, in the test on M14 melanoma, the growth was -24.5% (active).
As for `O=S(=O)(NCCNc1cc(-c2cn(-c3ccccc3)nc2-c2cccc(O)c2)ccn1)c1ccc(Br)cc1`, the growth in the test on NCI-H23 lung is 39.4%; with NCI-H226 lung, 45%; in the test with NCI-H322M lung, 50.8%; in the test with HOP-62 NSCLC, 40.4%; with NCI-H460 lung, 26%; in the test on HOP-92 NSCLC, 33.3%. The growth in the test with NCI-H522 lung was 31.9%; in the test with A549/ATCC NSCLC it was 27.2%; in the test with 786-0 renal it was 2.12% (active); with COLO 205 colon it was -64% (active); in the test with DU-145 prostate, 52.2%; in the test on K-562 leukemia, 3.66% (active). For the same compound, the growth in the test on MALME-3M melanoma was 43.2%; with MDA-MB-231 breast, 4.31% (active); in the test with RXF 393 renal it was 40.1%; in the test with SF-268 CNS, 36.1%; in the test with SF-295 CNS it was 7.27% (active); in the test on SF-539 CNS, 46.2%. In addition, in the test with M14 melanoma, the growth is 20.3%.
Regarding `COC(=O)[C@]12CC[C@@H](C)[C@H](C)[C@@H]1C1=CC(=O)[C@@H]3[C@@]4(C)C[C@@H](O)[C@H](O)[C@@]5(C)COC(=C45)C[C@@]3(C)[C@]1(C)CC2`, the growth is 76.9% in the test with NCI-H23 lung; 81.6% in the test on NCI-H226 lung; 88.4% with NCI-H322M lung; 50.8% in the test on HOP-62 NSCLC; 34.6% in the test with NCI-H460 lung; 45.6% in the test with HOP-92 NSCLC. The growth is 51% in the test with NCI-H522 lung; 41.6% in the test on A549/ATCC NSCLC; 78.5% with 786-0 renal; 40.8% in the test on COLO 205 colon; 92.7% in the test on DU-145 prostate; 14.2% with K-562 leukemia. The growth in the test with MALME-3M melanoma is 68%; in the test with MDA-MB-231 breast, 45.8%; in the test with RXF 393 renal it was 63.1%; in the test with SF-268 CNS it was 80.8%; in the test on SF-295 CNS, 61.3%; in the test on SF-539 CNS, 54.1%. Moreover, the growth with M14 melanoma is 27.4%.
As to `CSc1ccc(N(C)c2nc(C)nc3c2CCC3)cc1`, the growth in the test on NCI-H23 lung is 16.7%; in the test with NCI-H226 lung, 55.5%; in the test on NCI-H322M lung it was 57.4%; in the test on HOP-62 NSCLC it was 2.72% (active); in the test with NCI-H460 lung, 6.41% (active); with HOP-92 NSCLC it was -17% (active). Moreover, the growth in the test on NCI-H522 lung is -26.7% (active); in the test on A549/ATCC NSCLC, 6.42% (active); in the test on 786-0 renal, 14.4%; in the test on COLO 205 colon, -64.9% (active); in the test on DU-145 prostate, 9.33% (active); in the test on K-562 leukemia it was 5.51% (active). In addition, the growth in the test on MALME-3M melanoma was 92.8%; in the test on MDA-MB-231 breast it was 10%; in the test on RXF 393 renal, 44.7%; in the test with SF-268 CNS it was 26.9%; in the test with SF-295 CNS it was 14.3%; with SF-539 CNS, -16.1% (active). In the test on M14 melanoma, the growth was 5.22% (active).
For `COc1cc2c3c(c4c5ccccc5[nH]c4c2c(OC)c1OC)C(=O)N(O)C3=O`, the growth in the test on NCI-H23 lung was 54.9%; in the test with NCI-H226 lung, 42.6%; with NCI-H322M lung it was 37.4%; in the test on HOP-62 NSCLC it was 38%; with NCI-H460 lung, 26.9%; with HOP-92 NSCLC, 78.4%. In addition, the growth in the test on NCI-H522 lung is 45.7%; in the test with A549/ATCC NSCLC, 60.3%; with 786-0 renal, 69.6%; with COLO 205 colon, 61.1%; in the test with DU-145 prostate, 71.7%; in the test with K-562 leukemia it was 20.8%. Also, the growth with MALME-3M melanoma is 78.5%; with MDA-MB-231 breast, 44.2%; in the test on RXF 393 renal, 52.2%; in the test with SF-268 CNS, 49.3%; in the test with SF-295 CNS, 47.8%; in the test on SF-539 CNS, 30.9%. Further, the growth in the test on M14 melanoma was 37.5%.
With `COc1ccc(C(=O)c2cc(OC)c(OC)c(OC)c2)cc1/C=C/C(=O)c1cc(OC)c(OC)c(OC)c1`, the growth in the test with NCI-H23 lung is 79.9%; in the test on NCI-H226 lung it was 89.5%; in the test with NCI-H322M lung, 91.2%; in the test with HOP-62 NSCLC, 117%; with NCI-H460 lung, 83.7%; in the test with HOP-92 NSCLC it was 83.8%. The growth in the test with NCI-H522 lung is 84%; in the test on A549/ATCC NSCLC it was 92.9%; with 786-0 renal it was 104%; with COLO 205 colon, 95.5%; with DU-145 prostate, 83.4%; in the test on K-562 leukemia it was 99.8%. Besides, the growth in the test with MALME-3M melanoma is 86.1%; in the test on MDA-MB-231 breast, 62.8%; in the test on RXF 393 renal, 70%; in the test on SF-268 CNS it was 88.7%; in the test on SF-539 CNS, 94%; with UACC-257 melanoma it was 81.6%. Further, the growth in the test with M14 melanoma was 81.4%.

Source of the values: PubChem BioAssay (NCI).
